This is an account of results in PubChem BioAssay (NCI).

SMILES strings stand for the structures. The panel holds about 83,000 compounds, 20% with a hit somewhere; the sample as a whole holds those more often.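 Growth was measured after 48 h exposure to one concentration of compound in 96-well plates. Values under 10 count as active.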 Values without a mark were called inactive. Active and inactive are the calls of the source.

Some test systems named below: SK-MEL-2 melanoma; EKVX NSCLC; SN12C renal; UO-31 renal; TK-10 renal; ACHN renal; A498 renal; CCRF-CEM leukemia; MOLT-4 leukemia; SR leukemia; RPMI-8226 leukemia; OVCAR-8 ovarian; OVCAR-5 ovarian; OVCAR-4 ovarian; SK-OV-3 ovarian; IGROV1 ovarian; OVCAR-3 ovarian; HS 578T breast; NCI/ADR-RES ovarian.
Common to all, as to test: NCI-60 one-dose screen, 48 h (100 = growth as untreated, 0 = no growth, -100 = all killed)
Holding throughout (conditions): 10 µM unless noted

In the case of `COc1ccc(OC)c(NCC(=O)n2nc(/C=C\c3ccc(O)c(OC)c3)cc2/C=C\c2ccc(O)c(OC)c2)c1`, the growth in the experiment on SK-MEL-2 melanoma was 0.648% (active); in the experiment on EKVX NSCLC, 28.7%; in the experiment on SN12C renal it was 21.5%; in the experiment with UO-31 renal, 5.1% (active); with TK-10 renal, 16.4%; in the experiment with ACHN renal it was 18.6%. Further, the growth with A498 renal is 34.1%; with CCRF-CEM leukemia it was 5.46% (active); in the experiment with MOLT-4 leukemia, 7.73% (active); in the experiment on SR leukemia, 0.623% (active); with RPMI-8226 leukemia it was -8.66% (active); in the experiment with OVCAR-8 ovarian, 7.25% (active). Moreover, the growth was 25.3% in the experiment on OVCAR-5 ovarian; 39.2% in the experiment with OVCAR-4 ovarian; -3.5% (active) in the experiment with SK-OV-3 ovarian; 11.6% in the experiment with IGROV1 ovarian; 12% in the experiment with OVCAR-3 ovarian; 22.2% with HS 578T breast. Moreover, in the experiment with NCI/ADR-RES ovarian, the growth was 20.4%.

In the case of `CCOc1ccccc1C(=O)N1CCN(c2cc(Cl)cc(Cl)c2)CC1`, the growth with SK-MEL-2 melanoma is 18.5%; with EKVX NSCLC, 34.1%; in the experiment with SN12C renal, 25.7%; in the experiment with UO-31 renal, 24.9%; in the experiment on TK-10 renal it was 55.5%; in the experiment with ACHN renal, 21.9%. Besides, the growth in the experiment with A498 renal was 6.38% (active); with CCRF-CEM leukemia it was 7.43% (active); in the experiment on MOLT-4 leukemia it was 7.37% (active); in the experiment on SR leukemia it was 6.79% (active); in the experiment on RPMI-8226 leukemia, 1.53% (active); in the experiment on OVCAR-8 ovarian, 11.2%. Also, the growth with OVCAR-5 ovarian was 46.6%; in the experiment on OVCAR-4 ovarian, 31.7%; in the experiment with SK-OV-3 ovarian it was 25.8%; with IGROV1 ovarian it was 13.8%; in the experiment on OVCAR-3 ovarian, -22.7% (active); in the experiment on HS 578T breast, 41.3%. Besides, in the experiment on NCI/ADR-RES ovarian, the growth is 14.5%.

Turning to `OCc1cnccc1NC12CC3CC(CC(C3)C1)C2`, the growth was 95.1% with SK-MEL-2 melanoma; 103% in the experiment on EKVX NSCLC; 105% in the experiment on SN12C renal; 90.1% with UO-31 renal; 99.1% with TK-10 renal; 101% in the experiment with ACHN renal. Besides, the growth was 94.7% with A498 renal; 95.9% in the experiment on CCRF-CEM leukemia; 88.8% with MOLT-4 leukemia; 98.9% with SR leukemia; 96.8% with RPMI-8226 leukemia; 93.8% with OVCAR-8 ovarian. Further, the growth in the experiment with OVCAR-5 ovarian is 107%; in the experiment with OVCAR-4 ovarian, 101%; in the experiment with SK-OV-3 ovarian, 100%; in the experiment with IGROV1 ovarian, 102%; in the experiment on OVCAR-3 ovarian it was 103%; in the experiment on HS 578T breast, 103%. Further, the growth in the experiment on NCI/ADR-RES ovarian was 98.8%.

As for `CCCCn1c(-c2cccc(OC)c2)nc2cc(OC)c(OC)cc2c1=O`, the growth with SK-MEL-2 melanoma is 101%; in the experiment on EKVX NSCLC it was 70.8%; in the experiment with SN12C renal it was 98.1%; with UO-31 renal, 80.6%; with TK-10 renal, 215%; in the experiment on ACHN renal it was 97.8%. Also, the growth was 110% with A498 renal; -22.6% (active) in the experiment with CCRF-CEM leukemia; 69.8% in the experiment on MOLT-4 leukemia; 75.1% in the experiment with SR leukemia; 58.9% in the experiment with RPMI-8226 leukemia; 118% in the experiment with OVCAR-8 ovarian. Besides, the growth with OVCAR-5 ovarian is 101%; in the experiment with OVCAR-4 ovarian it was 108%; with SK-OV-3 ovarian it was 119%; in the experiment on IGROV1 ovarian it was 89.2%; in the experiment on OVCAR-3 ovarian it was 113%; in the experiment on HS 578T breast, 104%. In the experiment with NCI/ADR-RES ovarian, the growth is 94.2%.

For the compound `O=C(Cn1c2ccccc2c2ccncc21)N/N=C\c1ccc2ccccc2c1`, the growth is 63.8% in the experiment on SK-MEL-2 melanoma; 55.8% in the experiment on EKVX NSCLC; 19.9% with SN12C renal; -28.3% (active) with UO-31 renal; 55.1% in the experiment with TK-10 renal; 4.98% (active) with ACHN renal. The growth was 85.1% with A498 renal; 50.4% in the experiment on CCRF-CEM leukemia; 41.7% with MOLT-4 leukemia; 33.5% in the experiment with SR leukemia; -1.73% (active) in the experiment with RPMI-8226 leukemia; 14.2% in the experiment on OVCAR-8 ovarian. Further, the growth is 75.2% in the experiment with OVCAR-5 ovarian; -11% (active) in the experiment on OVCAR-4 ovarian; 36% in the experiment with SK-OV-3 ovarian; 43.1% in the experiment with IGROV1 ovarian; -37.1% (active) with OVCAR-3 ovarian; 38.2% with HS 578T breast. Further, the growth in the experiment on NCI/ADR-RES ovarian was 27.2%.

With `O=[N+]([O-])c1cccc2cc(S(=O)(=O)O)ccc12`, the growth in the experiment on SK-MEL-2 melanoma was 101%; in the experiment with EKVX NSCLC, 96.2%; with SN12C renal, 98%; in the experiment on UO-31 renal, 92.2%; in the experiment on TK-10 renal, 94%; with ACHN renal, 112%. Moreover, the growth in the experiment with A498 renal is 115%; in the experiment on CCRF-CEM leukemia, 94.6%; in the experiment on MOLT-4 leukemia, 85.5%; with SR leukemia it was 103%; in the experiment on RPMI-8226 leukemia, 99%; in the experiment on OVCAR-8 ovarian it was 98.9%. Also, the growth in the experiment with OVCAR-5 ovarian is 107%; with OVCAR-4 ovarian it was 114%; in the experiment with SK-OV-3 ovarian, 95.1%; in the experiment on IGROV1 ovarian it was 104%; with OVCAR-3 ovarian, 99.8%; in the experiment on HS 578T breast, 107%. Besides, the growth in the experiment with NCI/ADR-RES ovarian is 101%.

Take `O=C(O)c1cc2ccccc2cc1Nc1ccccc1`: the growth with SK-MEL-2 melanoma is 99.2%; in the experiment on EKVX NSCLC, 97.6%; in the experiment on SN12C renal it was 101%; in the experiment with UO-31 renal it was 82.5%; with TK-10 renal, 127%; with ACHN renal, 98.8%. Besides, the growth in the experiment with A498 renal is 102%; in the experiment on CCRF-CEM leukemia, 94.1%; in the experiment with MOLT-4 leukemia, 91.1%; in the experiment on SR leukemia, 97.8%; with RPMI-8226 leukemia, 78.4%; in the experiment with OVCAR-8 ovarian it was 100%. For the same compound, the growth is 90.8% with OVCAR-5 ovarian; 97.5% in the experiment on OVCAR-4 ovarian; 106% with SK-OV-3 ovarian; 108% in the experiment with OVCAR-3 ovarian; 121% in the experiment on HS 578T breast; 93% in the experiment with NCI/ADR-RES ovarian.

Turning to `N#Cc1c(N)nc2c(c1N)C(c1ccc(Cl)cc1)C1=C(CCCC1=O)N2c1sc2c(c1C#N)CCCC2` (stereo not given), the growth in the experiment on SK-MEL-2 melanoma is 95.8%; with EKVX NSCLC, 93.7%; in the experiment with SN12C renal, 95.4%; in the experiment on UO-31 renal, 95.9%; with TK-10 renal, 89.2%; in the experiment on ACHN renal, 96.8%. Moreover, the growth in the experiment on A498 renal is 100%; with CCRF-CEM leukemia it was -34% (active); with MOLT-4 leukemia, 90%; in the experiment on SR leukemia, 41.8%; in the experiment on RPMI-8226 leukemia, 75.5%; with OVCAR-8 ovarian, 84.4%. The growth with OVCAR-5 ovarian is 74.8%; with OVCAR-4 ovarian, 89.9%; in the experiment with SK-OV-3 ovarian it was 89.1%; in the experiment with IGROV1 ovarian it was 89.6%; in the experiment with HS 578T breast it was 86.7%; in the experiment on NCI/ADR-RES ovarian, 81.1%.
